Data on 30 molecules can be found in PubChem BioAssay (EPA / NIEHS).

Values joined by “and” are separate entries in the source; they are usually repeats but may differ in a detail not shown here. Identical values can stand only once. More than one record can exist for a structure, and the calls need not agree. Active and inactive are the calls of the source. The calls were made as follows: active = hit-call score of the fitted dose curve at least 0.9, where 1 is the maximum; inactive = score below 0.9.

One assay can be described thus: ATG_NRF2_ARE_CIS: Attagene CIS-FACTORIAL HepG2 Assay for human Nuclear Factor Erythroid 2 Related Factor 2 (NFR2) response to Antioxidant Response Elements (ARE) (AID 2282992).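 As to AC50: reporter mRNA level measured by RT-PCR and capillary electrophoresis fluorescence.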 Conditions: HepG2 Attagene ARE/NRF2 reporter, transcription factor activity; actives raise or lower the signal. The essentials:
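HepG2 cells transiently transfected with multiplexed cis-regulated reporter transcription units measure endogenous transcription factor activity. Reporter mRNA at 24 h is quantified by RT-PCR, fluorescent labelling and capillary electrophoresis, with bidirectional fitting relative to DMSO.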
As to `CCCCC(CC)CN1C(=O)C2C3C=CC(C3)C2C1=O` (stereo unspecified), the concentration at half-maximal activity (AC50) is 16.7 µM (active).

In the case of `O=C(O)C1(C(=O)Nc2ccc(Cl)cc2Cl)CC1`, the AC50 was 30.4 µM (active).

For the molecule `COC(=O)c1ccccc1C(=O)O`, the outcome was inactive.

For the molecule `c1ccc(Nc2ccccc2)cc1`, the concentration at half-maximal activity (AC50) is 123 µM (active) and 30.4 µM (active).

Take `CCOC(=O)NCCOc1ccc(Oc2ccccc2)cc1`: the AC50 is 13.1 µM (active).

With `CC(C)(c1ccc(O)cc1)c1ccc(O)cc1`, the outcome was inactive.

Turning to `O=C(Nc1ccc([N+](=O)[O-])cc1Cl)c1cc(Cl)ccc1O`, the AC50 is 0.544 µM (active).

`COC(=O)c1cccc(C)c1S(=O)(=O)NC(=O)Nc1nc(OCC(F)(F)F)nc(N(C)C)n1`: the concentration at half-maximal activity (AC50) was 30.9 µM (active).

As for `CCCCOC(=O)[C@@H](C)Oc1ccc(Oc2ccc(C(F)(F)F)cn2)cc1`, the result was inactive.

As for `O=C(c1ccc(O)cc1O)c1ccc(O)cc1O`, the result was inactive.

In the case of `CC(C)(C)[C@@H](O)[C@@H](Cc1ccc(Cl)cc1)n1cncn1`, the half-maximal activity concentration (AC50) is 13.4 µM (active).

For `c1ccc2[nH]c(-c3cscn3)nc2c1`, the concentration at half-maximal activity (AC50) is 149 µM (active) and the molecule was classed as inactive.

For the molecule `CCOC(=O)C(C)Oc1ccc(Oc2nc3ccc(Cl)cc3o2)cc1` (stereo unspecified), the call was inactive.

For `CCC(C)OC(=O)N1CCCCC1CCO` (stereo unspecified), the AC50 was 44.4 µM (active) and the result was inactive.

On to `N#CSCSc1nc2ccccc2s1`, for which the AC50 was 2.89 µM (active) and the call was inactive.

As for `CCN(Cc1c(F)cccc1Cl)c1c([N+](=O)[O-])cc(C(F)(F)F)cc1[N+](=O)[O-]`, the concentration at half-maximal activity (AC50) was 4.28 µM (active).

On to `CC(C)CCCCCCc1ccc(O)cc1`, for which the concentration at half-maximal activity (AC50) was 8.96 µM (active) and 11.1 µM (active) and 9.16 µM (active); the molecule was classed as inactive.

Turning to `CCNc1nc(N)nc(Cl)n1`, the result was inactive.

For `COC(=O)c1c(Cl)nn(C)c1S(=O)(=O)NC(=O)Nc1nc(OC)cc(OC)n1`, the outcome was inactive.

Turning to `C[C@]12C[C@H](O)[C@H]3[C@@H](CCC4=CC(=O)CC[C@@]43C)[C@@H]1CC[C@@H]2C(=O)CO`, the call was inactive.

As for `C#C[C@]1(O)CC[C@H]2[C@@H]3CCC4=CC(=O)CC[C@@H]4[C@H]3CC[C@@]21CC`, the AC50 was 52.1 µM (active) and the outcome was inactive.

As to `CCCN(CCC)c1c([N+](=O)[O-])cc(C(F)(F)F)c(N)c1[N+](=O)[O-]`, the concentration at half-maximal activity (AC50) was 5.51 µM (active).

Consider `COC(=O)c1ccc(CNS(C)(=O)=O)cc1S(=O)(=O)NC(=O)Nc1nc(OC)cc(OC)n1`, for which the call was inactive.

With `CCSC(=O)N(CC(C)C)CC(C)C`, the outcome was inactive.

`CCCOC(=O)c1ccc(C(=O)OCCC)nc1`: the molecule was classed as inactive.

For the molecule `COC(=O)c1ccccc1S(=O)(=O)NC(=O)Nc1nc(OC(F)F)cc(OC(F)F)n1`, the call was inactive.

With `CCCCOC(=O)C(C)Oc1ccc(Oc2ccc(C(F)(F)F)cn2)cc1` (stereo unspecified), the call was inactive.

Regarding `COc1nc(C)nc(NC(=O)NS(=O)(=O)c2ccccc2OCCCl)n1`, the AC50 is 6.85 µM (active) and the molecule was classed as inactive.

With `O=C(c1ccccc1)C1CCCCC1`, the molecule was called inactive.

As for `CC(=O)S[C@@H]1CC2=CC(=O)CC[C@]2(C)[C@H]2CC[C@@]3(C)[C@@H](CC[C@@]34CCC(=O)O4)[C@H]12`, the concentration at half-maximal activity (AC50) was 100 µM (active) and the result was inactive.

A further assay in a line: ATG_Oct_MLP_CIS: Attagene CIS-FACTORIAL HepG2 Assay for human Octamer-Binding Transcription Factor (Oct) (AID 2282993). Conditions: HepG2 Attagene cis-factorial Oct reporter, mRNA; actives raise or lower the signal. The essentials: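 HepG2, transient MRTU transfection, cis promoter elements; 24 h dosing; RT-PCR/CE fluorescence read-out of reporter mRNA; fit both directions vs DMSO.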
In the case of `CCCCC(CC)CN1C(=O)C2C3C=CC(C3)C2C1=O` (stereo unspecified), the half-maximal activity concentration (AC50) is 17.4 µM (active).

Take `O=C(O)C1(C(=O)Nc2ccc(Cl)cc2Cl)CC1`: the result was inactive.

`COC(=O)c1ccccc1C(=O)O`: the molecule was called inactive.

Take `c1ccc(Nc2ccccc2)cc1`: the AC50 is 50 µM (active) and the call was inactive.

In the case of `CCOC(=O)NCCOc1ccc(Oc2ccccc2)cc1`, the AC50 is 14 µM (active).

For the molecule `CC(C)(c1ccc(O)cc1)c1ccc(O)cc1`, the result was inactive.

Turning to `O=C(Nc1ccc([N+](=O)[O-])cc1Cl)c1cc(Cl)ccc1O`, the AC50 was 0.7 µM (active).

In the case of `COC(=O)c1cccc(C)c1S(=O)(=O)NC(=O)Nc1nc(OCC(F)(F)F)nc(N(C)C)n1`, the molecule was classed as inactive.

As for `CCCCOC(=O)[C@@H](C)Oc1ccc(Oc2ccc(C(F)(F)F)cn2)cc1`, the call was inactive.

In the case of `O=C(c1ccc(O)cc1O)c1ccc(O)cc1O`, the call was inactive.

As for `CC(C)(C)[C@@H](O)[C@@H](Cc1ccc(Cl)cc1)n1cncn1`, the AC50 is 7.98 µM (active).

Consider `c1ccc2[nH]c(-c3cscn3)nc2c1`, for which the outcome was inactive.

On to `CCOC(=O)C(C)Oc1ccc(Oc2nc3ccc(Cl)cc3o2)cc1` (stereo unspecified), for which the outcome was inactive.

Turning to `CCC(C)OC(=O)N1CCCCC1CCO` (stereo unspecified), the outcome was inactive.

Consider `N#CSCSc1nc2ccccc2s1`, for which the concentration at half-maximal activity (AC50) was 14.5 µM (active) and the outcome was inactive.

As to `CCN(Cc1c(F)cccc1Cl)c1c([N+](=O)[O-])cc(C(F)(F)F)cc1[N+](=O)[O-]`, the call was inactive.

For `CC(C)CCCCCCc1ccc(O)cc1`, the half-maximal activity concentration (AC50) is 17.4 µM (active) and 17.1 µM (active); the result was inactive.

For the molecule `CCNc1nc(N)nc(Cl)n1`, the result was inactive.

As for `COC(=O)c1c(Cl)nn(C)c1S(=O)(=O)NC(=O)Nc1nc(OC)cc(OC)n1`, the call was inactive.

As for `C[C@]12C[C@H](O)[C@H]3[C@@H](CCC4=CC(=O)CC[C@@]43C)[C@@H]1CC[C@@H]2C(=O)CO`, the outcome was inactive.

In the case of `C#C[C@]1(O)CC[C@H]2[C@@H]3CCC4=CC(=O)CC[C@@H]4[C@H]3CC[C@@]21CC`, the molecule was called inactive.

On to `CCCN(CCC)c1c([N+](=O)[O-])cc(C(F)(F)F)c(N)c1[N+](=O)[O-]`, for which the AC50 was 4.57 µM (active).

As for `COC(=O)c1ccc(CNS(C)(=O)=O)cc1S(=O)(=O)NC(=O)Nc1nc(OC)cc(OC)n1`, the molecule was classed as inactive.

Consider `CCSC(=O)N(CC(C)C)CC(C)C`, for which the result was inactive.

As to `CCCOC(=O)c1ccc(C(=O)OCCC)nc1`, the molecule was called inactive.

For `COC(=O)c1ccccc1S(=O)(=O)NC(=O)Nc1nc(OC(F)F)cc(OC(F)F)n1`, the result was inactive.

Turning to `CCCCOC(=O)C(C)Oc1ccc(Oc2ccc(C(F)(F)F)cn2)cc1` (stereo unspecified), the call was inactive.

In the case of `COc1nc(C)nc(NC(=O)NS(=O)(=O)c2ccccc2OCCCl)n1`, the outcome was inactive.

Consider `O=C(c1ccccc1)C1CCCCC1`, for which the molecule was classed as inactive.

In the case of `CC(=O)S[C@@H]1CC2=CC(=O)CC[C@]2(C)[C@H]2CC[C@@]3(C)[C@@H](CC[C@@]34CCC(=O)O4)[C@H]12`, the AC50 is 15 µM (active) and the call was inactive.
